In PubChem BioAssay:
Activity calls are given as the source filed them.

Assays:
[1] = optical density shifts of acrAB sulA E. coli – strain DRC41, OD650, 48 h, E. coli filamentation inducer project, primary screen (AID 1152); settings: higher = more signal, called active from +8 up or from −8 down;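 also: E. coli MC1000 strain DRC41 lacking acrAB efflux pump and sulA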
[2] = probe aLefty1 binding on compound microarray – biochemical, small-molecule microarray, 635/667 nm fluorescence, primary screen (AID 1153); settings: higher = more signal;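 also: score merges spot fluorescence with signal-to-noise ratio from the scanned slide images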
[3] = plasmodial surface anion channel blockers, osmotic lysis – cell-based, P. falciparum Indochina, OD700, 1 h, primary screen (AID 1154); settings: P. falciparum Indochina infected RBC osmotic lysis, higher = more signal, called active from +8 up or from −8 down
[4] = plasmodial surface anion channel blockers, osmotic lysis – cell-based, P. falciparum Indochina, OD700, 2 h, primary screen (AID 1155);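 also: lysis reports solute entry through the parasite surface anion channel PSAC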; settings: P. falciparum Indochina infected erythrocytes, higher = more signal, called active from +8 up or from −8 down
[5] = changes in parasitized red cell lysis, either direction – P. falciparum Indochina, OD700, 3 h, PSAC antagonist project, primary screen (AID 1156); settings: P. falciparum-infected erythrocytes, osmotic lysis, higher = more signal, called active from +8 up or from −8 down
[6] = plasmodial surface anion channel blockers, osmotic lysis – cell-based, P. falciparum Indochina, OD700, 18 h, primary screen (AID 1157); settings: P. falciparum Indochina infected erythrocytes, osmotic lysis OD700, 18 h; higher = more signal, called active from +8 up or from −8 down
[7] = S6 kinase pathway phospho-S6 level changes – cell-based, A549, cytoblot, luminescence, serum-stimulated, primary screen (AID 1158); settings: 5 h, higher = more signal;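 also: serum-stimulated A549 lung adenocarcinoma cells; signal is phosphorylated S6 detected by cytoblot immunostaining with HRP secondary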
[8] = biological target: NADPH oxidase 2 (Homo sapiens) (UniProt P04839); assay: compounds shifting NOX2 Amplex Red fluorescence – cell-based, HEK293-NOX2, PMA-stimulated, NOX inhibitor project, primary screen (AID 1159); settings: 45 min, higher = more signal, called active from +8 up or from −8 down; also: test concentration not given here
Sequence of NADPH oxidase 2 (Homo sapiens) (P04839 whole entry, looked up): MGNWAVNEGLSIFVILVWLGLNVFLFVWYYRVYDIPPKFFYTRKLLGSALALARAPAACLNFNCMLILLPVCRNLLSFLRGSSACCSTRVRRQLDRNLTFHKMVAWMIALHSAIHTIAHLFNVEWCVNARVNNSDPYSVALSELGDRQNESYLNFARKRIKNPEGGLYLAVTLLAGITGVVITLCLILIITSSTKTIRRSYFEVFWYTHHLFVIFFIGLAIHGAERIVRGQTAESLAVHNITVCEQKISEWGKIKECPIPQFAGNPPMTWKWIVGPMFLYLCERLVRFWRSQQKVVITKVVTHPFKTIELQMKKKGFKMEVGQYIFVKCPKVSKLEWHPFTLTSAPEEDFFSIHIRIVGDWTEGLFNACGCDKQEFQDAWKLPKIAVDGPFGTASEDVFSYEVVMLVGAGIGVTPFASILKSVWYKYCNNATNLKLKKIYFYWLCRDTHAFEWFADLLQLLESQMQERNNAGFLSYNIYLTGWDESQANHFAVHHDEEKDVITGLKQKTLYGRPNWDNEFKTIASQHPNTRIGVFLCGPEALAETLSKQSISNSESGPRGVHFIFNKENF

[9] = biological target: NADPH oxidase 4 (Homo sapiens) (UniProt Q9NPH5); assay: compounds shifting NOX4 Amplex Red fluorescence – cell-based, HEK293-NOX4, tetracycline-induced, NOX inhibitor project, primary screen (AID 1160); settings: HEK293-NOX4, Amplex Red H2O2 fluorescence, 45 min; higher = more signal, called active from +8 up or from −8 down
Sequence of NADPH oxidase 4 (Homo sapiens) (Q9NPH5 whole entry, looked up): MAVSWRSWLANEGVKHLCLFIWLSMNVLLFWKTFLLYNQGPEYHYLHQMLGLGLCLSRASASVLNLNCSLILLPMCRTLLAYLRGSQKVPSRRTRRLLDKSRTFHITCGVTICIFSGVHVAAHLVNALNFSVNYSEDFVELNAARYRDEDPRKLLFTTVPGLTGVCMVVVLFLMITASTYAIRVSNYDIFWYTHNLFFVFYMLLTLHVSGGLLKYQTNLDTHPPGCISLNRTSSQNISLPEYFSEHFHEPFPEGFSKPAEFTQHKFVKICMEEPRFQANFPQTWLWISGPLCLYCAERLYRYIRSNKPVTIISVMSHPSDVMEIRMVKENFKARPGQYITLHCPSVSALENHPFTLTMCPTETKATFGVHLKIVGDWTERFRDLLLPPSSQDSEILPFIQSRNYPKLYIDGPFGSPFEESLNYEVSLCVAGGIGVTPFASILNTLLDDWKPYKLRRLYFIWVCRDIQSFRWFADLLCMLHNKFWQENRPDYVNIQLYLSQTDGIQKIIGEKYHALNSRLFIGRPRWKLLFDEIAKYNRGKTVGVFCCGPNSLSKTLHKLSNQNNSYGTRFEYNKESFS

[10] = biological target: NADPH oxidase 5 (Homo sapiens) (UniProt Q96PH1); assay: compounds shifting NOX5 Amplex Red fluorescence – cell-based, HEK293-NOX5, NOX inhibitor project, primary screen (AID 1161); settings: HEK293-NOX5, ionomycin, 45 min, higher = more signal
Sequence of NADPH oxidase 5 (Homo sapiens) (Q96PH1 whole entry, looked up): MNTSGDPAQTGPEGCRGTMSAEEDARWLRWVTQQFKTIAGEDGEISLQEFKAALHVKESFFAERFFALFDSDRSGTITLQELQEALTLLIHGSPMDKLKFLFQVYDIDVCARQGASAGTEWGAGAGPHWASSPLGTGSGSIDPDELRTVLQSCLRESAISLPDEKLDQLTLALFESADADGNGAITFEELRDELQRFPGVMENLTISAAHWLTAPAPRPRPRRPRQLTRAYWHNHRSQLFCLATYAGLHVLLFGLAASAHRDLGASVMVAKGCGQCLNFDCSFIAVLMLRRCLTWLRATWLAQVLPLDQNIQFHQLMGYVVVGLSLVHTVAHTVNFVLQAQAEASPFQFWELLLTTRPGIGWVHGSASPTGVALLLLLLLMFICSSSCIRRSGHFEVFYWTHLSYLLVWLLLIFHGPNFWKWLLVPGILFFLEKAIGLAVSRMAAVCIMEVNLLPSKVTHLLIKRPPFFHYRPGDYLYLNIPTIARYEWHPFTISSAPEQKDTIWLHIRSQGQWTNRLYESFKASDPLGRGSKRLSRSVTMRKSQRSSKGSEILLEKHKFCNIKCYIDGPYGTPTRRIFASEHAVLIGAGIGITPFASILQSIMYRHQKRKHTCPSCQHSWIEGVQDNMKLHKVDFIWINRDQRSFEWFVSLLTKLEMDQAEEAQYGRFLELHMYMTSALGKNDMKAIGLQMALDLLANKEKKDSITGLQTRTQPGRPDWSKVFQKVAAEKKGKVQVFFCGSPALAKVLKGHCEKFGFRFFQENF

SMILES	z-score [1]	composite z-score [2]	z-score [3]	z-score [4]	z-score [5]	z-score [6]	z-score [7]	z-score [8]	z-score [9]	z-score [10]
CCCCC(=C=CC[C@@H](O)c1ccc(OCCO)cc1)CCO	0.565 (inactive)	0.0129	6.76 (inactive)	0.892 (inactive)	0.249 (inactive)	0.503 (inactive)	-0.481	1.14 (inactive)	0.699 (inactive)	-0.192
COC(=O)[C@]1(Cc2ccccc2N=[N+]=[N-])N=C(c2ccc(OCCCO)cc2)O[C@@H]1c1ccccc1CN=[N+]=[N-]	-1.01 (inactive)	-0.0012	22.2 (active)	9.37 (active)	-0.732 (inactive)	2.26 (inactive)	0.76	-2.97 (inactive)	0.167 (inactive)	-2.43
CC1C2C(CCCO)=CC(C3C(=O)N(C)C(=O)C23)N1Cc1cccc(OC(F)(F)F)c1 (stereo not given)	0.337 (inactive)	-0.0083	1.38 (inactive)	0.938 (inactive)	1.07 (inactive)	0.528 (inactive)	1.04	0.733 (inactive)	-0.702 (inactive)	0.455
O=C1O[C@H](c2ccccc2)[C@H](c2ccccc2)N2[C@H]1[C@@H](C(=O)O)[C@]1(C(=O)Nc3ccccc31)[C@H]2c1ccc(OCCO)cc1	0.368 (inactive)	0.183	3.81 (inactive)	0.173 (inactive)	-0.776 (inactive)	0.124 (inactive)	-0.412	0.388 (inactive)	1.09 (inactive)	0.958
O=C1C2C=CC(C(O)C3CC=CCC3)N(Nc3ccc([N+](=O)[O-])cc3)C2C(=O)N1c1ccccc1 (stereo not given)	-0.852 (inactive)	0.908	24.8 (active)	5.02 (inactive)	4 (inactive)	1.2 (inactive)	-0.837	-1.03 (inactive)	-3.02 (inactive)	-3.26
O=C1C[C@@](C(=O)NCC(F)(F)F)(c2ccc([N+](=O)[O-])cc2)[C@@H](c2ccc(CO)cc2I)N1CC12CC3CC(CC(C3)C1)C2	0.662 (inactive)	0.383	22.4 (active)	5.06 (inactive)	-0.0836 (inactive)	0.69 (inactive)	2.26	1 (inactive)	-0.564 (inactive)	0.733
CC(C)c1ccc(NN2C(C(O)C3=C[C@H]4C[C@@H](C3)C4(C)C)C=CC3C(=O)N(c4ccccc4)C(=O)C32)cc1 (stereo not given in full)	-0.736 (inactive)	0.587	1.8 (inactive)	1.13 (inactive)	0.0675 (inactive)	1.37 (inactive)	-0.578	-0.843 (inactive)	-3.08 (inactive)	-1.62
COc1ccc([Si](C)(C)[C@H]2[C@H](CC(=O)N3CCC[C@H]3CO)O[C@@]3(C(=O)N(C)c4ccccc43)[C@@H]2C)cc1	-0.716 (inactive)	-0.0143	0.577 (inactive)	0.225 (inactive)	-0.0347 (inactive)	0.423 (inactive)	-0.0454	1.4 (inactive)	1.46 (inactive)	1.86
COC(=O)C1=CC(c2ccc(CO)cc2)=CC(C2CC2)N(Cc2cc3c(cc2Br)OCO3)C=C1C(=O)OC (stereo not given)	-0.938 (inactive)	0.3	10.6 (active)	0.856 (inactive)	0.954 (inactive)	0.572 (inactive)	-0.625	-0.853 (inactive)	-0.385 (inactive)	0.857
COc1ccc(CCNC(=O)[C@@H]2c3ccccc3C(=O)N(C(C)C)[C@H]2c2ccc(CO)cc2)cc1	1.73 (inactive)	-0.27	3.24 (inactive)	0.785 (inactive)	1.3 (inactive)	0.376 (inactive)	0.307	-0.219 (inactive)	0.821 (inactive)	0.338
COC(=O)[C@@]1(Cc2ccc(F)cc2)[C@H]2c3cc(C(=O)N4CCCC4)n(CCSCCO)c3C[C@H]2CN1C(=O)c1ccccc1	-0.683 (inactive)	0.433	1.37 (inactive)	0.367 (inactive)	0.189 (inactive)	0.618 (inactive)	0.332	0.639 (inactive)	-0.179 (inactive)	-0.345
COC(=O)C(CC#Cc1ccc2c(c1)[C@]1(C(=O)N2)[C@H](c2ccc(OCCO)cc2)N2[C@H](c3ccccc3)[C@H](c3ccccc3)OC(=O)[C@H]2[C@@H]1C(N)=O)C(=O)OC	-0.763 (inactive)	0.0319	3.9 (inactive)	1.36 (inactive)	-0.623 (inactive)	0.615 (inactive)	-0.359	1.56 (inactive)	0.784 (inactive)	0.345
COc1ccc([Si](C)(C)[C@H]2[C@H](CC(=O)N(CCO)Cc3ccccc3)O[C@@]3(C(=O)N(Cc4cccc(N5CCCCC5=O)c4)c4ccccc43)[C@@H]2C)cc1	1.52 (inactive)	0.109	11.3 (active)	1.31 (inactive)	0.4 (inactive)	-0.553 (inactive)	2.6	0.0671 (inactive)	0.591 (inactive)	2.24
CCOC(=O)C[C@H]1[C@H](OC(=O)Cc2ccc3c(c2)OCO3)[C@@H](NC(=O)CC(C)C)c2cc(OCCCO)ccc2N1C(=O)c1ccc2ccccc2n1	0.685 (inactive)	0.0004	2.75 (inactive)	-1.19 (inactive)	-0.161 (inactive)	-2.54 (inactive)	0.806	0.0707 (inactive)	-0.356 (inactive)	-1.54
CCN1C(=O)C2CC(=O)C3C(CN(S(=O)(=O)c4ccc(C)cc4)C3c3ccc(C)cc3)C2C1=O (stereo not given)	0.344 (inactive)	-0.0967	1.04 (inactive)	0.804 (inactive)	0.135 (inactive)	0.609 (inactive)	-0.0511	-0.374 (inactive)	-0.0929 (inactive)	-0.525
C=CCNC(=O)[C@H]1[C@@H]2C(=O)O[C@@H](c3ccccc3)[C@@H](c3ccccc3)N2[C@@H](c2ccc(O)cc2)[C@]12C(=O)Nc1ccccc12	1.58 (inactive)	-0.191	2.59 (inactive)	0.301 (inactive)	-0.458 (inactive)	0.393 (inactive)	0.288	0.0548 (inactive)	-0.789 (inactive)	1.04
C=C(COC)/C(=C/C[C@@H](OC(=O)c1ccncc1)c1ccccc1OCCO)c1cnc2ccccc2c1	0.588 (inactive)	0.333	25.7 (active)	11.5 (active)	0.518 (inactive)	1.09 (inactive)	0.261	0.0701 (inactive)	0.217 (inactive)	-1.13
CCOC(=O)C[C@H]1[C@H](OC(=O)c2cc3ccccc3oc2=O)[C@@H](NC(=O)Cc2ccc(OC)cc2)c2cc(OCCCO)ccc2N1C(=O)Cc1ccc(OC)cc1	0.983 (inactive)	1.28	6.34 (inactive)	-1.26 (inactive)	-0.456 (inactive)	-2.42 (inactive)	1.32	1.38 (inactive)	1.52 (inactive)	0.991
CC[C@@H](O[Si](C#C[Si](C(C)C)(C(C)C)C(C)C)(C(C)C)C(C)C)c1cn([C@H](CO)Cc2ccccc2)nn1	0.922 (inactive)	-0.0094	0.355 (inactive)	0.49 (inactive)	-0.68 (inactive)	0.0878 (inactive)	-0.116	-0.69 (inactive)	0.408 (inactive)	-0.133
CCCN1C(=O)[C@@]2(c3ccc([N+](=O)[O-])cc3)CC(=O)N(C3CCCCC3)[C@@H]2c2ccc(CO)cc21	-1.45 (inactive)	-0.5	-0.0987 (inactive)	0.636 (inactive)	-0.203 (inactive)	0.0577 (inactive)	-0.504	-0.955 (inactive)	-0.281 (inactive)	-0.19
O=C(NC1CC1)[C@@H]1c2ccccc2C(=O)N(C2CCCCC2)[C@H]1c1ccc(CO)cc1	0.1 (inactive)	-0.28	1.4 (inactive)	0.295 (inactive)	0.973 (inactive)	0.0604 (inactive)	-0.0513	0.382 (inactive)	0.589 (inactive)	0.536
NCCCCCCNC(=O)[C@@H]1C[C@@H]2C(=O)NCC(=O)N2[C@@H]1c1cccc(OCCO)c1	0.884 (inactive)	0.0892	1.68 (inactive)	0.774 (inactive)	-0.523 (inactive)	0.0308 (inactive)	1.51	1.29 (inactive)	0.934 (inactive)	1.65
C=C(CC1([C@@H](NP(=O)(c2ccccc2)c2ccccc2)[C@H]2C[C@@H]2CCCC)CC1)c1cccc(OC)c1	-1.57 (inactive)	0.494	2.33 (inactive)	0.451 (inactive)	1.36 (inactive)	0.935 (inactive)	-0.254	-0.914 (inactive)	-1.36 (inactive)	-2.78
COc1ccc(NN2C(C(O)c3ccccc3)C=CC3C(=O)N(C4CCCCC4)C(=O)C32)cc1 (stereo not given)	-0.775 (inactive)	0.0479	11.8 (active)	2.25 (inactive)	1.31 (inactive)	1.22 (inactive)	-0.388	-2.76 (inactive)	-2.65 (inactive)	-2.39
Cc1ccc(S[C@]2(C(=O)NCC(C)C)CC(=O)N(C(C)C)[C@@H]2c2ccc(CO)cc2I)cc1	0.746 (inactive)	0.245	4.28 (inactive)	0.965 (inactive)	0.504 (inactive)	0.279 (inactive)	0.363	2.02 (inactive)	-0.511 (inactive)	1.9
COc1ccc([Si](C)(C)[C@@H]2[C@@H](CC(=O)N3Cc4ccccc4C[C@H]3CO)O[C@]3(C(=O)N(Cc4ccc(I)cc4)c4ccccc43)[C@H]2C)cc1	1.35 (inactive)	0.0063	4.93 (inactive)	1.98 (inactive)	2.47 (inactive)	1.21 (inactive)	0.192	1.19 (inactive)	1.15 (inactive)	0.652
